In PubChem BioAssay AID588683 (Broad Institute, 2011):
Potency and affinity values are given separately. Calls of active or inactive are those of the source. How the calls were made is not given here.

Molecular target: Kelch-like ECH-associated protein 1 (Homo sapiens) + Nuclear factor erythroid 2-related factor 2 (Homo sapiens) (UniProt Q14145+Q16236)
Test: Keap1-Nrf2 protein-protein interaction inhibitors, dose response, biochemical, fluorescence polarization, cherry-picked samples (AID 588683);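 further: Kelch domain of Keap1 binding a fluorescein-labelled 9mer Nrf2 peptide; more negative means stronger inhibition of peptide binding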
Conditions: Keap1/Nrf2 peptide fluorescence polarization, plate reader; series mostly up to 26 µM

Sequence of Kelch-like ECH-associated protein 1 (Homo sapiens) + Nuclear factor erythroid 2-related factor 2 (Homo sapiens) (Q14145 whole entry, looked up, the tested form may be a part): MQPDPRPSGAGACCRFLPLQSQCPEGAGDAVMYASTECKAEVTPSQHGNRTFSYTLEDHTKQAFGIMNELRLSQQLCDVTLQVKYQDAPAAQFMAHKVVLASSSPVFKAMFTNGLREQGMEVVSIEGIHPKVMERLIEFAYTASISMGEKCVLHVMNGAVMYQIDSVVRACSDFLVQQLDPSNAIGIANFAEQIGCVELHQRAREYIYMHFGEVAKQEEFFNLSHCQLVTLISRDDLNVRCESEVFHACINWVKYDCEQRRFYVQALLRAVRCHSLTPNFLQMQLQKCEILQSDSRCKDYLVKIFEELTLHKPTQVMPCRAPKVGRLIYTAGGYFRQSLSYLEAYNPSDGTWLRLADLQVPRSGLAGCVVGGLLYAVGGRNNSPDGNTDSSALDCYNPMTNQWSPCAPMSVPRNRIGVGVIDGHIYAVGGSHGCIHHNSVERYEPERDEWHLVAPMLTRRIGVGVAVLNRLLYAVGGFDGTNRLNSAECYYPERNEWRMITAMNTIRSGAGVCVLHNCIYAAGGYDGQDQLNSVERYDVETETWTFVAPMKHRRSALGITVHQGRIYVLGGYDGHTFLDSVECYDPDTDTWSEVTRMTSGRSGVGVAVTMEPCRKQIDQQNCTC
Sequence of Kelch-like ECH-associated protein 1 (Homo sapiens) + Nuclear factor erythroid 2-related factor 2 (Homo sapiens) (Q16236 whole entry, looked up, the tested form may be a part): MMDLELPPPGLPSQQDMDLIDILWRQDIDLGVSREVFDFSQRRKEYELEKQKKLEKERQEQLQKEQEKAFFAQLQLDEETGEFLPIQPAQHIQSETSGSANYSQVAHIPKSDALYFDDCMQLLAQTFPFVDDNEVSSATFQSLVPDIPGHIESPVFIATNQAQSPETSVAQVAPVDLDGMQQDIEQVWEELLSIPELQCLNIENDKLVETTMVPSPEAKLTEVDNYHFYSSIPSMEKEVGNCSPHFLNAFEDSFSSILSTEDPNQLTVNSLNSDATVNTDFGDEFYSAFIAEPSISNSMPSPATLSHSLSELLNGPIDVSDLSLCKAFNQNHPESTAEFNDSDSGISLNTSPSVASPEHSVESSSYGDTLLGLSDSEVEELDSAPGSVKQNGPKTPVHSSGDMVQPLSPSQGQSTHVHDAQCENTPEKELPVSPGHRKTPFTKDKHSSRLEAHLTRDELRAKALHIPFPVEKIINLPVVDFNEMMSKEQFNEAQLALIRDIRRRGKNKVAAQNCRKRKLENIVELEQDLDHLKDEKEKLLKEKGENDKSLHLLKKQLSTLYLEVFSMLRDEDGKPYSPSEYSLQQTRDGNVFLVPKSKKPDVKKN

outcome, inactive:
CCOCCCn1c(=NC(=O)c2cccs2)c(C#N)cc2c(=O)n3ccccc3nc21, CNC(=O)C1CC(=O)N(c2ccc(OCC(=O)Nc3ccc(F)cc3)cc2)C1 (stereo not drawn), Cc1ccc(C(=O)NNC(=O)c2n[nH]c(=O)c3ccccc23)cc1C, O=C(CSCC(=O)Nc1ccccc1)N/N=C/c1c(O)ccc2ccccc12, O=C(CN1C(=O)NC2(CCCC2)C1=O)Nc1ccc(C(F)(F)F)cc1, Oc1[nH]c2ccccc2c1N=Nc1ccccc1, Cn1c(SCC(=O)c2cc(Cl)c(Cl)s2)nnc1-c1ccco1, CCOC(=O)c1c(NC(=O)CN2CCN(S(=O)(=O)c3cc(Cl)ccc3Cl)CC2)sc(C(=O)N(C)C)c1C, CC1OC2(C)OC(=N)C1(C#N)C(C#N)(C#N)C2c1ccccc1 (stereo not drawn), CCN(CC)c1ccc(C2Nc3cccc4cccc(c34)N2)cc1, O=C(NC1(O)C(=O)c2ccccc2C1=O)c1c(Cl)cccc1Cl, CCSc1ncc(Cl)c(C(=O)Nc2ccccc2OC)n1, COc1ccc(Nc2nc3ccccc3nc2-n2nc(C)cc2C)cc1, CCOC(=O)N1CCN(Cc2ccccc2Cl)CC1, Cc1cccc(C)c1NC(=O)CSc1nnc(-c2ccco2)c(-c2ccco2)n1, O=C1c2ccccc2-c2onc3ccc(Oc4ccccc4)c1c23, c1ccc(-n2ncc3c(NCC4CCCO4)ncnc32)cc1 (stereo not drawn), Cc1ccc(-c2nc3sc(C#N)c(N)n3c(=O)c2C#N)cc1, O=C(COC(=O)c1ccc([N+](=O)[O-])s1)Nc1cccc(S(=O)(=O)NC2=NCCCCC2)c1, CCOc1ccc2noc3c2c1C(=O)c1ccccc1-3, CCOC(=O)c1c(=O)n(O)c2ccc(OC)cc2[n+]1[O-], CCCCC1OC23CCCCC2C(C#N)(C(=N)O3)C1(C#N)C#N (stereo not drawn), COc1ccc(NC(=O)Cc2ccsc2)cc1S(=O)(=O)N1CCOCC1, COc1ccc(/C=N/N=C2/CC(C)(C)Cc3n[nH]c(=O)cc32)cc1, CCC(C(=O)NC1C(=O)N2C(C(=O)O)=C(CSc3nnc(C)s3)CSC12)c1ccccc1 (stereo not drawn), CCOCCCn1c(=NC(=O)c2cccs2)c(C#N)cc2c(=O)n3cccc(C)c3nc21, O=C(CCCN1C(=O)/C(=C\c2ccco2)SC1=S)Nc1ccc(O)cc1C(=O)O, Cc1cccc(NC(=O)CCN2CCCCC2)c1, N#Cc1c(SCC(=O)Nc2nncs2)sc2c(O)cc(=O)[nH]c12, O=C(CCCCl)NC(=S)Nc1ccc(N2CCOCC2)cc1, O=C(O)c1cccc(-n2cccc2/C=C2/NC(=O)N(c3ccc(Cl)cc3)C2=O)c1, Cc1cccn2c(=O)c3cc(S(=O)(=O)c4ccccc4)c(=N)n(Cc4cccnc4)c3nc12, Cc1nc(NS(=O)(=O)c2ccccc2)sc1NC(=O)OCCN(C)C, CS(=O)(=O)N1CCCC(C(=O)Nc2ccc(F)c(F)c2)C1 (stereo not drawn), O=C1c2cccc3c(N4CCCCC4)ccc(c23)C(=O)N1c1ccccc1O, Cn1ccnc1Sc1cc(NCCCO)c([N+](=O)[O-])c2nonc12, CCCC1OC23CCCCC2C(C#N)(C#N)C1(C#N)C(=N)O3 (stereo not drawn), O=C(Nc1ccccn1)C1CCN(S(=O)(=O)c2ccc3c(c2)OCCO3)CC1
